Compound activity: PubChem BioAssay, several laboratories
Only some compounds are listed: those with a hit (about 2.9% of all), similar ones and a draw of the others.
NadD block = blocks S. aureus nicotinate mononucleotide adenylyltransferase. purified NadD enzyme, colorimetric absorbance read-out. inhibition, % at 20 µM. 360,000 tested, 0.78% active. AID 602399; in the data active = inhibition above about 26%
Granule exo inh = lytic granule exocytosis inhibition; 360,000 tested, 0.66% active; inhibition, % at 10 µM; TALL-104 LAMP-1 surface exposure, flow cytometry; cells stimulated with thapsigargin and PMA;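 active = inhibition above about 55%, limit read from the data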
GRK2 aptamer HTS = inhibitors of human GRK2 displacing RNA aptamer; AID 488847; 330,000 tested, 0.59% active; inhibition of aptamer binding, % at 10 µM; P25098; bead flow cytometry, FAM-aptamer displacement from GRK2;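 active = inhibition of aptamer binding above 40%, roughly 3 SD of noise, on plates passing a quality check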;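 also: median bead fluorescence of bound FAM aptamer so fluorescent compounds give negative values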
Target sequence (P25098 whole entry, looked up): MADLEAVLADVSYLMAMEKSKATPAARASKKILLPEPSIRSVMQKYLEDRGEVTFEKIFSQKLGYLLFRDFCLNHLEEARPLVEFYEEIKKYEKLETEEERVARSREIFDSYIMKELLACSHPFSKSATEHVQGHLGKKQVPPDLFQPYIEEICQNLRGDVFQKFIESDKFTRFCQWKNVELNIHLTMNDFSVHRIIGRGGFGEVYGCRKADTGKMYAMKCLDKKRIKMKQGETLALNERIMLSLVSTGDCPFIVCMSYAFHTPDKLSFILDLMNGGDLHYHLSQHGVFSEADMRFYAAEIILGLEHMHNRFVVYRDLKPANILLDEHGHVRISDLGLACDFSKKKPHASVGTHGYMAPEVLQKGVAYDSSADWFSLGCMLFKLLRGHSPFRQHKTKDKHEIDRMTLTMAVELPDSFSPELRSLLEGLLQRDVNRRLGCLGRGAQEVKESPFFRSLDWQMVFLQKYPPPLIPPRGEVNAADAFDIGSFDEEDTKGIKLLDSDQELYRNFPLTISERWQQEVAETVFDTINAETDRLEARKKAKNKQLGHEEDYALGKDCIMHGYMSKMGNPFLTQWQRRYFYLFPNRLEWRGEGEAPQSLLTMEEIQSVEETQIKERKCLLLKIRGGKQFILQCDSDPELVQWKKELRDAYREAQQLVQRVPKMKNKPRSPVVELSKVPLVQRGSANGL
Beta2AR agonist = human beta-2 adrenergic receptor agonism by FAP; response, % (test concentration not listed); Am2.2-beta2AR cells, FAP receptor internalization, flow cytometry; 340,000 tested, 0.43% active;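 active = response above a set limit, near 3 SD of response in nonfluorescent compounds, cut at about 42% in these data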
PP1 counter = PP1-alpha (human) inhibition in PP5 counter-screen; purified PP1alpha, OMFP fluorescence; inhibition, % at 6.7 µM; 320,000 tested, 0.9% active; P62136; AID 2235;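 active = inhibition above the mean inhibition of all tested compounds plus 3 SD, computed separately for each screening campaign, cut at about 15% in these data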
PP1 confirm = human PP1 phosphatase inhibition, confirmation. shares compounds with PP1 counter. purified PP1alpha, OMFP substrate fluorescence. inhibition, % at 6.7 µM. 1,900 tested, 52% active. AID 2358;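 active = mean PP1 inhibition above a set limit taken from the earlier primary screen, cut at about 15% in these data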
PP5 counter = inhibits human PP5 phosphatase in PP1 counter-screen; shares compounds with PP1 counter; 1,900 tested, 4% active; purified PP5c, OMFP fluorescence; inhibition, % at 6.7 µM;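 active = mean PP5 inhibition over triplicate wells above about 9.5% taken from the earlier PP1 screen, limit read from the data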
Of the large screens only hits and unclear results are named; the others gave an inactive call (follow-up assays come after a bar, where shown); ! = not confirmed by another sample.

CCCCc1ccc(Nc2nc(CCC)cc(=O)[nH]2)cc1	PP1 counter 18 | PP1 confirm inactive | PP5 counter inactive
Cc1nc2nc(C)c(CCC(=O)Nc3ccc4c(c3)OCO4)c(C)n2n1	none
O=C(NCc1ccccc1)c1ccc(S(=O)(=O)N2CCCc3ccccc32)cc1	none
COc1ccc(NS(=O)(=O)c2cccc(C(=O)O)c2)cc1S(=O)(=O)N1CCCCC1	none (no result: PP1 counter)
O=C(O)c1cc(-c2ccc(Cl)cc2)n(-c2cccc(Cl)c2)n1	PP1 counter 50.3 | PP1 confirm 48.7 | PP5 counter inactive
COc1ccc(-n2cccc2/C=C2\C(=N)N3N=C(c4ccco4)SC3=NC2=O)cc1	NadD block 74, PP1 counter 38 | PP1 confirm 30 | PP5 counter inactive
CCN(C(=O)c1cc2c(=O)[nH]c3ccc(C)cc3c2s1)c1ccc(F)cc1	PP1 counter 18 | PP1 confirm 17 | PP5 counter inactive
Cc1cccc(Nc2nc(NCc3ccco3)c3ccccc3n2)c1	PP1 counter 25 | PP1 confirm inactive | PP5 counter inactive
C#CCOCCOCCOCCNc1nc(N2CCN(C(=O)[C@H](Cc3ccc(O)cc3)n3cc([C@@H](N)C(C)CC)nn3)CC2)nc(N2CCN(C(=O)[C@H](Cc3cc4ccccc4[nH]3)n3cc([C@@H](N)CC(C)C)nn3)CC2)n1 (some centres not stated)	PP1 counter 20 (no result: NadD block, Granule exo inh, Beta2AR agonist) | PP1 confirm inactive | PP5 counter inactive
Cc1ccc(Cn2nc(C)c(NC(=O)c3cc(-c4ccc5c(c4)OCO5)on3)c2C)cc1	PP1 counter 24 (no result: NadD block, Granule exo inh, Beta2AR agonist) | PP1 confirm 37 | PP5 counter inactive
CC1CCCCN1S(=O)(=O)c1ccc(C(=O)Nc2nnc(C3CC3)o2)cc1 (configuration not stated)	PP1 counter 20 | PP1 confirm inactive | PP5 counter inactive
COCCNC(=O)c1ccc(C)c(NC(=O)C2=C(C)OCCS2)c1	none
CC1CCCCN1S(=O)(=O)c1ccc(C(=O)Nc2nnc(-c3ccccn3)o2)cc1 (configuration not stated)	PP1 counter 23 | PP1 confirm 22 | PP5 counter inactive
COc1ccc(OC)c(/C=C/c2ccc3cccc(O)c3n2)c1	PP1 counter 18.7 | PP1 confirm 18.3 | PP5 counter inactive
CCNc1nc(NCC)nc(C(=O)NN)n1	PP1 counter 24 | PP1 confirm inactive | PP5 counter inactive
O=C(N/N=C/c1coc2ccccc2c1=O)c1ccncc1	none (no result: PP1 counter)
O=C(O)c1c2c(nc3ccccc13)/C(=C/c1ccc(OC(F)F)cc1)CCC2	none
NC(=O)NCCC1=CCCCC1	none
CCC(C(=O)NC1CCCC1)N(C(=O)c1snc(C(N)=O)c1N)c1ccc(OC)c(OC)c1 (configuration not stated)	none
Nc1ncnc2c1ncn2[C@@H]1O[C@H](C(=O)N2CCN(c3ccc(Cl)cn3)CC2)[C@@H](O)[C@H]1O	none (no result: GRK2 aptamer HTS, Beta2AR agonist, PP1 counter)
Cc1nc2cc(-c3ccc(Cl)cc3)nn2c(NCCN(C)C)c1C	none
COC(=O)CCC(=O)OC1(C)C(=O)C2=CN(c3ccc(OC)cc3)C(c3ccc(OC)cc3)=CC2=C(Br)C1=O (configuration not stated)	PP1 counter 20 | PP1 confirm 16 | PP5 counter 20
COc1cccc(/C=N/Nc2nc(Nc3ccccc3)nc(-n3nc(C)cc3C)n2)c1O	PP1 counter 35 | PP1 confirm 36 | PP5 counter inactive
O=C(CCCc1ccccc1)NCCS(=O)(=O)N1CCN(c2ccc(F)cc2)CC1	none
CN(C)c1ccc(CC(=O)N2CCCCC2c2cc(C(=O)Nc3cccc4c3CCCC4)no2)cc1 (configuration not stated)	none (no result: GRK2 aptamer HTS, Beta2AR agonist, PP1 counter)
Cc1nn(-c2ccccc2)c(Cl)c1/C=N/NC(N)=O	none
O=C(c1ccc2c3c(cccc13)CC2)C1CCCN(Cc2cccnc2)C1 (configuration not stated)	none
CCc1nnc(NS(=O)(=O)c2ccc(NC(=S)NC(=O)/C=C/c3ccc(C(C)C)cc3)cc2)s1	NadD block 69, Granule exo inh 90, PP1 counter 26 | PP1 confirm 32 | PP5 counter inactive
CC1=NN(c2ccc(C(=O)O)cc2)C(=O)/C1=C\c1ccc(OC(=O)c2cccs2)cc1	PP1 counter 29 | PP1 confirm 18 | PP5 counter inactive
CCOC(=O)c1cnn(CCOC(=O)c2ccc(F)cc2)c1NC(=O)c1ccc(F)cc1	none
CCc1ccc(NC(=O)Cn2ncc3c4ccccc4n(C)c3c2=O)cc1	PP1 counter 24 | PP1 confirm 22 | PP5 counter inactive
CC1CCN(S(=O)(=O)c2ccc(C(=O)Nc3nnc(C4CC4)o3)cc2)CC1	PP1 counter 23 | PP1 confirm 23 | PP5 counter inactive
Cc1c(Cl)cccc1NC(=O)CSc1ncnc2c1cnn2CCc1ccccc1	none
CC(C)(C)c1cc(NCCCn2ccnc2)n2ncc(-c3ccccc3)c2n1	PP1 counter 21 | PP1 confirm inactive | PP5 counter inactive
COCc1cc(C)nc(N/N=C/c2ccc(-c3cc(C(=O)O)ccc3Cl)o2)c1C#N	none (no result: NadD block, Granule exo inh, Beta2AR agonist)
CC1Cc2cc(S(=O)(=O)N3CCC(C(=O)NCc4ccco4)CC3)ccc2N1C(=O)C1CCC1 (configuration not stated)	none
COc1cnc(-c2ccccn2)nc1Sc1c(Cl)cccc1Cl	PP1 counter 50 | PP1 confirm 41 | PP5 counter inactive
O=C(CSc1nnc(CNC(=O)c2ccccc2)o1)NCC1CCCO1 (configuration not stated)	none
Cc1cc(Nc2ccc(F)cc2)nc(N)n1	none
COc1ccc(-c2ccc3c(N)c(C(=O)c4cccc(OC)c4)sc3n2)cc1	PP1 counter 30 | PP1 confirm 26 | PP5 counter inactive
Cn1cnnc1SCC(=O)c1c[nH]c2ccccc12	none
COc1ccc2cc(C3(C)NC(=O)N(CC(=O)NCC(F)(F)F)C3=O)ccc2c1 (configuration not stated)	none
CCc1ccc2nc3sc(C(=O)N4CCc5ccccc54)c(N)c3cc2c1	none (no result: NadD block, Granule exo inh, Beta2AR agonist)
COc1ccc(-c2nnc(NC(=O)c3ccc(S(=O)(=O)N4CCCc5ccccc54)cc3)o2)cc1	NadD block 86.5, PP1 counter 29.4 | PP1 confirm 39.5 | PP5 counter inactive
COc1ccccc1NC(=O)CN1CCN(C(=O)C2CCCO2)CC1 (configuration not stated)	none
O=C(/C=C/c1ccc(Cl)cc1)NC(=S)Nc1ccc(NC(=O)c2ccco2)cc1	PP1 counter 21 | PP1 confirm 24 | PP5 counter inactive
COc1ccc2cc3c(N)nn(C(=O)Cc4ccc(Cl)cc4)c3nc2c1	PP1 counter 21 | PP1 confirm inactive | PP5 counter inactive
Cc1ccsc1/C=C/c1ccc2cccc(O)c2n1	PP1 counter 20.8 | PP1 confirm 19.2 | PP5 counter inactive
CN(CCOc1ccccc1)CC(O)COCc1ccccc1F (configuration not stated)	none
CCOc1ccc(CCN2C(=O)C(=O)N([C@@H](Cc3ccccc3)CN3CCC[C@H]3CN3C(=O)C(=O)NC[C@@H]3Cc3ccccc3)C[C@@H]2Cc2ccccc2)cc1	none (no result: GRK2 aptamer HTS, Beta2AR agonist, PP1 counter)
Fc1cccc(F)c1/C=C/c1ccc2ccccc2n1	none
